Records with an inconclusive call do not appear. Where a call stands in place of a potency, no number is given. Activity calls are given as the source filed them. Calls come from the whole dose curve; as a rule, active = well fitted activation curve with a large enough effect in the repeat runs; inconclusive = weak or mixed curves; inactive = flat fitted curve, though single readings scatter.
Assay: A CellTox Green Cytotoxicity Assay to monitor cytotoxicity in HepG2 cells - 16 hour (AID 1224876); note: nearly all actives have a fitted effect of over 45% in size
Conditions: CellTox Green fluorescence; series mostly up to 76.8 µM
Source text: National Center for Advancing Translational Sciences [NCATS]
NIH Chemical Genomics Center [NCGC]
U.S. Environmental Protection Agency [EPA]
National Institutes of Environmental Health Sciences [NIEHS]
National Toxicology Program [NTP]
Cell-based models are critical for drug discovery. Determining the natural cytotoxic effects resulting from test compounds is an essential research activity. A CellTox Green Cytotoxicity Assay to monitor cytotoxicity in real time of continues cell culture during 40 hours of the compound treatment was used to screen Tox21 10K library compounds in HepG2 cells. CellTox Green Cytotoxicity Assay is a nonlytic, homogeneous, biofluorescent method to measure cytotoxicity in cell culture after experimental manipulation. The assay system uses a proprietary asymmetric cyanine dye that is excluded from viable cells but preferentially stains the dead cell's DNA. […] Viable cells produce no appreciable increases in fluorescence. Therefore, the fluorescence signal produced by the binding interaction with dead cell DNA is proportional to cytotoxicity.
The mixture of HepG2 cell suspension and reagents were dispensed at 600cells/6 ul/well in 1536-well tissue culture treated black solid bottom plates using a Multidrop dispenser. After the assay plates were incubated at a 37 C/5% CO2 incubator for 5 hours, 23 nL of compounds dissolved in DMSO, positive and negative controls was transferred to the assay plate by a pintool work station. The plates were incubated at 37 C for 40 hours. The fluorescence intensity were measured at 0h, 8h, 16h, 24h, 32h and 40h time points using ViewLux plate reader during compound treatment.
Potency is the fitted concentration of half-maximal effect.

| SMILES | Potency | cytotoxicity increase |
| --- | --- | --- |
| c1coc(-c2nc3ccccc3[nH]2)c1 | inactive | – |
| CSc1nc(N=[N+]=[N-])nc(NC(C)C)n1 | inactive | – |
| CC1=C(C(=O)O)N2C(=O)[C@@H](N)[C@H]2SC1 | – | -9.17% [at 15.8 µM] (inactive) |
| O=C(CCN1CC1)OCC(CO)(COC(=O)CCN1CC1)COC(=O)CCN1CC1 | inactive | – |
| Nc1cc(Cl)ccc1O | inactive | – |
| Clc1ccccc1N1CCNCC1 | inactive | – |
| COc1cc(C[C@@H](C)N)c(OC)cc1C | inactive | – |
| Cc1cnc[nH]1 | inactive | – |
| [O]=[Cd] | inactive | – |
| CCCCC(=O)Cl | inactive | – |
| ClC(Cl)Br | inactive | – |
| CC(C1CC1)C(O)(Cn1cncn1)c1ccc(Cl)cc1 (stereo not given) | inactive | – |
| CCN(Cc1ccc(Cl)nc1)/C(=C/[N+](=O)[O-])NC | inactive | – |
| Cc1ccccc1CO[C@@H]1C[C@@]2(C(C)C)CC[C@]1(C)O2 | inactive | – |
| N#CC(CCc1ccc(Cl)cc1)(Cn1cncn1)c1ccccc1 (stereo not given) | 21.9 µM (active) | – |
| O=c1oc2ccccc2c(O)c1C1CCCc2ccccc21 (stereo not given) | inactive | – |
| CCC(=O)c1ccccc1 | inactive | – |
| Fc1ccc(C2(Cn3cncn3)OC2c2ccccc2Cl)cc1 (stereo not given) | inactive | – |
| O=[N+]([O-])c1cccc2c([N+](=O)[O-])cccc12 | inactive | – |
| CNC(=O)Oc1ccc(N(C)C)c(C)c1 | inactive | – |

| SMILES | Potency | cytotoxicity increase |
| --- | --- | --- |
| C[C@]12CC[C@H]3[C@@H](CCC4=CC(=O)CC[C@@]43C)[C@@H]1CC[C@@H]2C(=O)O | inactive | – |
| CCOc1nc(C(Cl)(Cl)Cl)ns1 | inactive | – |
| CCN(CC)C(=O)[C@@H]1C=C2c3cccc4[nH]cc(c34)C[C@H]2N(C)C1 | inactive | – |
| O=NN1CCCCC1 | inactive | – |
| c1cc[c]([Hg][c]2ccccc2)cc1 | inactive | – |
| CC1CN1P(=O)(N1CC1C)N1CC1C (stereo not given) | inactive | – |
| O=[N+]([O-])c1ccc2c3c(cccc13)CC2 | inactive | – |
| CCC1(c2ccccc2)C(=O)NC(=O)NC1=O | inactive | – |
| COC(=O)COc1ccc(Cl)cc1Cl | inactive | – |
| CCC(Cl)[N+](=O)[O-] (stereo not given) | inactive | – |
| COc1ccc2c(c1OC)CN1CCc3cc4c(cc3C1C2)OCO4 (stereo not given) | inactive | – |
| OC(c1ccc(F)cc1)(c1cncnc1)c1ccccc1Cl (stereo not given) | inactive | – |
| CC(C)COP(=O)(OCC(C)C)OCC(C)C | inactive | – |
| O=[N+]([O-])c1ccc(CBr)cc1 | inactive | – |
| CC(=O)CCc1ccc2c(c1)OCO2 | inactive | – |
| CC(N)=S | inactive | – |
| CCOC(=O)C(c1c(O)c2ccccc2oc1=O)c1c(O)c2ccccc2oc1=O | inactive | – |
| CNNC | inactive | – |
| O=C1OC(c2ccc(O)c(S(=O)(=O)O)c2)(c2ccc(O)c(S(=O)(=O)O)c2)c2c(Br)c(Br)c(Br)c(Br)c21 | inactive | – |
| N#CCCC#N | inactive | – |

Source: PubChem BioAssay (Tox21)
